Article PMC7826789 (International Journal of Molecular Sciences, 2021)

Tested on: MAP2K5

Kinases covered, MAP2K5:
COc1cc2nccc(Nc3ccc(OCc4ccc(NC(C)=O)cc4)cc3)c2cc1OC [GW440135], COc1cc(Nc2nccc(N3CCC(NC(=O)Nc4cc(C)ccc4C)C3)n2)cc(OC)c1OC (stereo not shown) [GSK1379762], COc1cc2ncn(-c3cc(OCC4CCCO4)c(C(N)=O)s3)c2cc1OC (stereo not shown) [GSK204607], Cc1ccc(C(=O)Nc2ccc(Nc3ccnc4cc(-c5ccccn5)ccc34)cc2O)cc1 [GW440146]

Tested on: MAPK10

Kinases covered, MAPK10:
O=C(O)/C=C/C(=O)O.OCCCNc1nccc(-c2c(-c3ccc(F)cc3)nn3cc(C(F)(F)F)ccc23)n1 [GW569293E], CCc1nc(-c2cccc(C)c2)c(-c2ccncc2)s1 [TPKI-106], Fc1ccc(-c2nn3ccccc3c2-c2ccncc2)cc1 [GW434756X], COC(=O)c1c(-c2ccccc2)c2cc(Br)ccc2c(=O)n1Cc1ccc(S(C)(=O)=O)cc1 [TPKI-100], CCC(=O)c1c(-c2ccccc2)c2cc(Cl)ccc2c(=O)n1Cc1cc(S(C)(=O)=O)n(CC(N)=O)n1 [TPKI-105], Nc1nccc(-c2c(-c3ccc(F)cc3)ncn2C2CCN(Cc3ccccc3)CC2)n1 [SB-219980]
